Reference: ChEMBL document CHEMBL3988442, “University of Dundee, Small-Polar-MMV Screening Library” (2021)
In all, about 53,000 compounds went through this assay and about 900 (1.7%) showed an effect of 50% or more. The sample as a whole holds a higher share of strong results than the screen did.

test system: Mycobacterium tuberculosis; assay: Cornell - Phenotypic assay to identify agents that inhibit growth of Mycobacterium tuberculosis; assay type: functional; design: scale not given: direction of the effect not stated beside the values; details: 10 mM as filed; unlikely as a test dose

SMILES | Percent Effect [%]
Cc1ncc(S(=O)(=O)Nc2ccnn2C(C)C)[nH]1 | 85.6
Cc1cc(NC(=O)NCc2ccncc2)ccc1OC(C)C | 88.24
CCc1nc(C(=O)N2CCN(C)CC2)nn1-c1ccccc1Cl | -21.83
Cc1noc(C)c1NC(=O)CCn1cc(Br)ccc1=O | 22.38
O=C1NCc2ccc(NC(=O)C3CCCN3c3nccs3)cc21 (centres undefined) | 10.34
COc1cccc(N2CCN(Cc3cccc(CCN)c3)CC2=O)c1 | 56.89
COCc1ncc(CN2CCC3(CCNC(=O)CC3)CC2)cn1 | 18.36
COc1cccc(NC(=O)Nc2ccc3c(c2)CC(=O)N3)c1 | -2.338
COc1cc(CNCc2c(C)nn(C)c2N(C)C)ccn1 | 97.38
Cc1cnn(CC2CCCCN2C(=O)c2ccc3nncn3c2)c1 (centres undefined) | -11.21
Cc1noc(C)c1CN(C)Cc1csc(-c2ccc(C(C)C)cc2)n1 | 63.13
O=C(Cc1ccncc1)N(CCO)CCSc1ccc(Cl)cc1 | 12.99
CSC(C)C(=O)N1CCCN(Cc2nccn2C)CC1 (centres undefined) | -38.31
Cc1cccc2c1CCN(c1cc(N3CCCC3CO)ncn1)C2 (centres undefined) | 67.12
CNC(=O)C(C)CN(C)C(=O)Nc1cc(F)cc(Br)c1 (centres undefined) | 72.87
Cn1cnnc1S(=O)(=O)C1CCN(S(=O)(=O)c2ccc(Cl)s2)CC1 | 6.004
Cc1nc(NCc2ccc(C)o2)cc(C2CCNCC2)n1 | -17.21
CNC(=O)[C@@H]1CN(C(=O)CCOC)C[C@H]1c1ccnc(N2CCCC2)n1.Cl | 43.65
O=C(Nc1cccc(N2CCCC2)c1)C1CCCN1c1nccs1 (centres undefined) | 57.22
CC(C)(O)CN1CCN(C(=O)c2cc3ccccc3c(=O)[nH]2)CC1 | 11.41
O=C(CCc1cccs1)N1CCCC1c1noc(C2CC2)n1 (centres undefined) | -0.7961
NC(=O)NCC(=O)N1CCCC(OCc2cccnc2)C1 (centres undefined) | -45.31

SMILES | Percent Effect [%]
CS(=O)(=O)CCSCc1cc(F)cc2cccnc12 | -6.961
O=C(C1CC1)N1CCCC(C2=Nc3ccccc3S(=O)(=O)N2)C1 (centres undefined) | 29.99
CC1CCN(C(=O)C2CC(=O)N(c3cnn(C(C)C)c3)C2)CC1 (centres undefined) | -3.187
COCCC(=O)NCc1ccc(-c2ncncc2C(=O)N(C)C)cc1 | 32.24
Cc1cc(C)n(CCNCc2cc(-c3ccc(Cl)cc3)c[nH]c2=O)n1 | -2.359
COc1ccccc1N1CCC(CNCc2cccc(O)c2)C1 (centres undefined) | 38.06
COCCN1CCC2(CC1)CN(C(=O)Cc1cccnc1)CCO2.O=C(O)C(F)(F)F.O=C(O)C(F)(F)F | 26.19
CN(C(=O)Cn1nc(-c2ccccc2F)ccc1=O)C1CCS(=O)(=O)C1 (centres undefined) | 18.26
O=C(CCc1ccco1)N1CCC(Nc2cccnn2)CC1 | -37.65
CN1CC(=O)N(c2ccsc2)CC12CCN(S(=O)(=O)C1CC1)C2.O=C(O)C(F)(F)F (centres undefined) | 6.764
O=C(NC[C@]1(O)CCN(Cc2ccccc2F)C[C@H]1O)c1c[nH]cn1 | -15.39
O=c1cc(CN2CCCC2)nc2n1CCCN(CC1CC1)C2 | -16.69
COc1nccnc1-c1cc(NC2CCCC2)nc2[nH]ccc12 | 101.6
Cn1ccc(-c2cc(C(=O)N3CCC(C(N)=O)CC3)c3ccccn23)n1 | 11.2
Cc1nc(CNCC2CCCN2c2cccnn2)oc1C (centres undefined) | 5.973
CCOc1ccc(NC(=O)c2cc(C)c(C)o2)cc1CO | 22.28
COCCOc1ccc(NCc2cccc3cn[nH]c23)cn1 | 0.8667
Cc1ccc(-c2nc(CN3C[C@@H](C)NC[C@@H]3C)c(C)o2)s1 | 12.13
O=C(CNC1(c2ccc(Cl)cc2)CCOCC1)NC1CCCC1 | 28.07
CS(=O)(=O)N1CCN(c2ccnc(N3CCCCC3)n2)CC1 | 63
CC(=O)c1ccc(N2CCCC(CO)(Cc3ccccc3C)C2)nc1 (centres undefined) | 13.02
CC(=O)N1CCC[C@@H](NCc2cccc(F)c2)[C@@H]1c1ccc(C)s1.Cl | -22.92

SMILES | Percent Effect [%]
COc1ccc(C2CN(c3nc(C)cc(C)n3)CCN2C(C)=O)cc1 (centres undefined) | 37.66
CCSc1ncccc1C(=O)NCc1ccc(N(C)C)cc1 | 4.638
O=C(c1cn(-c2ccccc2C(F)(F)F)nn1)N1CCSCC1 | 17.85
COc1cc(C(=O)NS(=O)(=O)c2cccc(C#N)c2)ccc1C | 15.37
CCC(=O)N1CCC(c2cc(Nc3ncccn3)nc(C)n2)C1 (centres undefined) | -34.07
CC(=O)N1CCC(CSCc2ccco2)CC1 | 7.881
COc1c(CNCC(O)c2ccccc2F)c(C(C)C)nn1C (centres undefined) | -39.06
CSCc1ccc(N2CCN(c3ccc(Cl)cn3)CC2)nc1 | -11.59
CN(C)CCCNC(=O)c1ccccc1NC(=O)c1ccccc1Cl | 2.69
COc1ccccc1C1(NCc2c(C)nc3c(C)cccn23)CCCC1.Cl | -17.64
CN1CCN(c2nc(-c3cnn(C)c3)cs2)CC1 | 19.22
O=C(Nc1ccccn1)NC(CCCO)c1ccccc1 (centres undefined) | -24.69
CCn1c(C2CCCN2Cc2noc(C(C)(C)C)n2)nc2ccccc21 (centres undefined) | 13.86
Cc1cc(NCCNS(=O)(=O)c2cn(C)nc2C)c2ccccc2n1 | 11.79
CCN1N=C(C(=O)N2CCCC(c3nc(C)c(C)s3)C2)CCC1=O (centres undefined) | -28.99
COc1ccc(C2Nc3cc(Cl)ccc3C3=NCCN32)cc1O (centres undefined) | 10.02
Cc1ccccc1CC(=O)NCc1cnc(CC2CCN(C)CC2)cn1 | 48.16
CN(C)C(=O)N1CC2(CCNCC2)c2cc(Cl)ccc21.Cl | -44.55
CCCn1cc(NC(=O)Nc2ccc(F)c(C(=O)NC)c2)cn1 | 69.43
CCC(CN1CCCC1)n1cncc1-c1cnn(-c2ccccc2)c1.Cl (centres undefined) | 55.09
